# Bioassay records deposited in PubChem BioAssay by National Center for Advancing Translational Sciences (NCATS).
# Shown is part of a subset that was picked to be rich in hits.
# KDM4E inh – blocks human JMJD2E demethylase activity | B2RXH2 | JMJD2E catalytic domain, FDH-coupled NADH fluorescence (FDH is formaldehyde dehydrogenase) | Potency, µM (top dose mostly 57.1 µM), inactives show top-dose activity change, negative = inhibition, usual class: inhibitors | actives 1.6% (n = 230,000); active = well fitted inhibition curve with a large enough effect, not every such curve was filed as active; inconclusive = small, poorly fitted or top-dose-only effect, or another doubt; inactive = no such curve, though single readings can be large or run the other way;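 also: 0% = wells with enzyme and -100% = buffer wells without enzyme; nearly all actives have a fitted effect of over 50% in size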
# Target sequence (B2RXH2 1-337 limits assumed): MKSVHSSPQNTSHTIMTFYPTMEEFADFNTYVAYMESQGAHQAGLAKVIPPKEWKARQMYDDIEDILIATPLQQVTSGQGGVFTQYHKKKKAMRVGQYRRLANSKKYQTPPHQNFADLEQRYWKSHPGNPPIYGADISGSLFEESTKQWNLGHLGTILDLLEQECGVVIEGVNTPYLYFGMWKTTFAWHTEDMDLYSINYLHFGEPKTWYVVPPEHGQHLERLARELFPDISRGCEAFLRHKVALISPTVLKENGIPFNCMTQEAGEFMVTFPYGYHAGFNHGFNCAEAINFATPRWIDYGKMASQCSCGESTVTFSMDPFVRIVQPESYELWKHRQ
# APE1 inh – inhibitors of human APE1 endonuclease | recombinant APE1, TAMRA/BHQ-2 abasic DNA cleavage fluorescence | Potency, µM (series often up to 65.8 µM), inactives show at the top dose activity change, negative = inhibition, most hits filed as inhibitors | actives 0.35% (n = 350,000) | AID 2517;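 also: plate controls were vehicle for no effect and reference inhibitor for full effect; nearly all actives have a fitted effect of over 55% in size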
# Target sequence (P27695 whole entry, looked up): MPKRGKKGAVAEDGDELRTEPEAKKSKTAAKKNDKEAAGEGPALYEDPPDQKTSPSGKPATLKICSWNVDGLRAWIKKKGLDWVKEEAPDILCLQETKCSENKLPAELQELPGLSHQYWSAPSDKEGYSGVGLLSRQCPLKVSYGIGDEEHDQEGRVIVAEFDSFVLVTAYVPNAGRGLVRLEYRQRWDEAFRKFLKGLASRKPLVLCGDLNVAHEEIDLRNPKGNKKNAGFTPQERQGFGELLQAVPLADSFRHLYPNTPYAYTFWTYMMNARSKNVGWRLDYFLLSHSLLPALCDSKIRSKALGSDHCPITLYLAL
#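 Endonuclease cleavage of a quenched abasic-site DNA duplex (50 nM) by APE1 (0.75 nM) was tracked by TAMRA dequenching. Compounds were preincubated with enzyme 15 min at room temperature; data normalized to buffer-only and DMSO wells plus NSC13755 control.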
# BLM helicase inh – blocks DNA unwinding by human BLM helicase; Potency, µM (titrated, usually from 56.1 µM), for the others: top-dose activity change, negative = inhibition, most hits filed as inhibitors; recombinant BLM DNA unwinding, fluorescence dequenching; actives 0.2% (n = 350,000); P54132;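 also: plate controls were vehicle for no effect and no enzyme for full effect; nearly all actives have a fitted effect of over 35% in size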
# RECQ1 inh – RECQ1 (human) helicase inhibition; Potency, µM (highest dose often 57.3 µM), inactives show at the top dose activity, negative = inhibition, usual class: inhibitors; RECQ1 DNA unwinding, red fluorescence kinetic read; actives 0.54% (n = 240,000); P46063; AID 2549;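 also: plate controls were vehicle for no effect and no enzyme for full effect; nearly all actives have a fitted effect of over 30% in size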
#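 50 nM RECQ1T1 preincubated 15 min with compound in Tris pH 8.0 buffer with MgCl2, DTT, Tween-20 and 2.5 ug/ml poly(dI-dC); started with 200 nM TAMRA/BHQ-2 forked duplex and 2 mM ATP. Unwinding read as fluorescence (525/598 nm), two reads 2 h apart.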
# PKM2 activator – PKM2 (human) enzyme activation. P14618. purified PKM2, Kinase-Glo ATP luminescence, activation; response scale: 0% is enzyme alone, no compound. Potency, µM (top dose mostly 57.5 µM), without a hit: top-dose activation, most hits filed as activators. actives 0.34% (n = 260,000); also: nearly all actives have a fitted effect of over 55% in size
#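 ATP formation by purified human PK-M2, quantified via coupled luciferase luminescence after 1 h at room temperature with 0.1 mM ADP and 0.5 mM PEP final.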
# Numbers without * were called inactive; i = inactive; ? = inconclusive; . = not tested or not shown; [ ] = another dose, or the depositor's remark. Unless noted, calls follow the shape of the dose curve; as a rule, active = well fitted curve in the direction sought with a large enough effect; inconclusive = small, poorly fitted or top-dose-only effect, or another doubt; inactive = no such curve, though single readings can be large; an effect the other way counts as inactive or inconclusive. Unless noted, % is scaled to controls: 0 for no effect and ±100 for the full control effect; potency is read from the fitted curve at half-maximal effect.
SMILES,KDM4E inh,APE1 inh,BLM helicase inh,RECQ1 inh,PKM2 activator
CC(=O)N1CCN(S(=O)(=O)c2ccc3c(c2)OCCO3)CC1,.,17%,.,.,.
CCOc1cccc(C(=O)c2ccc(O)c(O)c2O)c1,10µM*,?,-16%,?,.
COc1ccc(/C=C/c2ccccc2)cc1C1C2C=CCCC2(C)C(=O)N1Cc1ccccc1 (stereo not drawn),.,-9%,-9%,i,.
CC(C)Cc1nc2ccc(N)cc2[nH]1,35µM*,-3%,-5%,5%,0%
CCCCCCCCC/C=C/CC1CC(=O)OC1=O (stereo not drawn),.,2%,.,-2%,.
Cc1noc(C)c1-c1ccc2ncnc(NCc3ccc(C(F)(F)F)cc3)c2c1,.,-5%,-4%,i,.
Cc1ccc(S(=O)(=O)c2cc(O)ccc2O)cc1C,0%,-7%,-14%,i,16µM*
O=C(c1cccs1)N(Cc1ccco1)Cc1cc2ccccc2[nH]c1=O,?,0%,-5%,?,22µM*
COc1ccc(OC)c(Nc2nc(=O)c3cccnc3s2)c1,-4%,-2%,-6%,-10%,8.9µM*
COc1ccc(OC)c(NC(=O)c2[nH]c(C)c(C(C)=O)c2C)c1,-3%,0%,-3%,-2%,12%
N[C@@H](Cc1cc(I)c(Oc2ccc(O)cc2)c(I)c1)C(=O)O,.,2%,.,i,.
COc1cc(OC)cc(C(=O)NCC(=O)OCC(=O)c2cc(C)n(Cc3ccco3)c2C)c1,1%,-3%,-13%,-19%,4%
COc1ccc2c(c1OC)C(Cc1ccccc1)N1CCc3cc4c(cc3C1C2)OCO4 (stereo not drawn),?,7%,-6%,i,.
CCOc1ccc(C(=O)c2cccs2)cc1,-1%,24%,-5%,-8%,5%
Cc1cccn2c(=O)c3cc(C(=O)NC4CCCC4)c(=N)n(CCc4ccccc4)c3nc12,.,-9%,-4%,.,.
COc1ccc(S(=O)(=O)N2CCc3ccccc32)cc1C(=O)OCc1c(C)noc1C,-4%,8%,-9%,-17%,11µM*
O=C(CCN1C(=O)/C(=C/c2cccs2)SC1=S)Nc1cccc(O)c1,.,-5%,-3%,.,5µM*
Cc1ccc(-c2nc3c(c(=O)[nH]c(=O)n3Cc3ccccc3)n2Cc2ccccc2)o1,6%,-1%,-5%,-16%,18µM*
CC1(C)Oc2ccc3ccc(=O)oc3c2C(N2CCCCC2)C1O (stereo not drawn),?,-1%,-3%,-5%,27%
CCN(CC)c1ccc(/C=N/NC(=O)CCC(=O)NCc2ccccc2)c(O)c1,25µM*,-1%,1%,i,5%
O=C1/C(=C/c2cccc(O)c2)SC(=S)N1CC1CCCO1 (stereo not drawn),-2%,-1%,-3%,5%,-6%
Cc1ccc(S(=O)(=O)c2cc3cc(Br)ccc3oc2=O)cc1,-5%,?,2%,2%,?
C=CC1=C2C=C(C3CC3)N(C3CCCCC3)C=C2C(=O)C(C)(OC(=O)c2ccco2)C1=O (stereo not drawn),-15%[11.4 µM],-2%[12.4 µM],-15%[12.4 µM],19%[11.5 µM],1%[11.5 µM]
COc1ccc(OC)c(-c2nc(C(N)=O)c3[nH]c(=O)n(-c4ccc(F)cc4)c3n2)c1,-15%,-9%,-3%,-10%,-1%
NS(=O)(=O)c1ccc(N=Nc2c(=O)[nH]n3c(=O)c4c([nH]c23)CCCC4)cc1,28µM*,7%,-4%,-16%,-7%
SMILES,KDM4E inh,APE1 inh,BLM helicase inh,RECQ1 inh,PKM2 activator
CCNC(=O)C(=O)N/N=C/c1cc([N+](=O)[O-])ccc1O,25µM*,6%,0%,-1%,-4%
CCCCn1c(C)cc2c(c1=O)C1O[C@](c3ccsc3)(Cc3cc(OC)c(OC)cc31)O2,.,3.9µM*,-11%[12.4 µM],.,1%[11.5 µM]
N#Cc1ccc(OCC(=O)N2CCN(S(=O)(=O)c3cccs3)CC2)cc1,-2%,-1%,1%,-3%,18µM*
COc1cc(N=c2ssnc2Cl)cc(OC)c1OC,18µM*,0%,0%,-4%,-31%
COc1ccc(-c2nc(C(=O)O)cs2)cc1OC,-6%,-3%,-2%,-10%,7%
COc1cc2nc(Nc3cccc(F)c3)nc(N)c2cc1OC,.,-14%,-5%,.,.
O=[N+]([O-])c1cc2c(cc1/C=N/n1c(-c3ccccc3)n[nH]c1=S)OCO2,-1%,-2%,18µM*,-13%,10%
CC(=O)c1ccccn1,.,17%,.,-15%,.
O=C(Nc1ccc2nc(SCC(=O)N3CCCC3)sc2c1)c1ccccc1,.,.,0%,.,.
CCCCCCC#Cc1cc(OC)c(OC)cc1C(N1CC(C)c2ccccc21)N1CC(C)c2ccccc21 (stereo not drawn),.,?,-8%[12.4 µM],-7%[11.5 µM],.
COC(=O)N1C2=C(c3ccccc3[C@@H]1CC(=O)Nc1ccc3cc4ccccc4cc3c1)[C@@H]1C(=O)N(c3ccccc3)C(=O)[C@@H]1[C@H](C)C2,?,1%[12.4 µM],-3%[12.4 µM],i[11.5 µM],-3%[11.5 µM]
Cc1cccc([C@@H]2CN(C)CCc3c2cc(O)c(O)c3Cl)c1,14µM*,-2%,-10%,-4%,.
CCCN1CCCc2cc(CN(CCCN3CCOCC3)C(=O)Nc3ccc(Cl)c(Cl)c3)ccc21,.,.,-9%,.,.
CCN=c1scc(C)n1/N=C/c1cc(Br)c(O)c(Br)c1,?,-2%,-5%,?,0%
O[C@@H]1CO[C@H]2C1OC[C@@H]2O (stereo partly drawn),.,7%,-2%,-10%,.
Cc1ccc(CNC(=O)c2coc(=O)c3ccccc23)o1,-5%,-3%,-6%,-1%,13µM*
CCS(=O)(=O)N1CCN(S(=O)(=O)c2ccccc2[N+](=O)[O-])CC1,-4%,1%,0%,-7%,?
COc1cccc(/C=N/NC(=O)c2cnccn2)c1O,11µM*,-1%,2%,-1%,-23%
Cc1nc2ccc(N=NN(C)C)cc2[nH]1,?,0%,-4%,11%,10µM*
CC(C)C1=CC2=CC[C@@H]3[C@@](C)(C(=O)O)CCC[C@]3(C)C2CC1 (stereo partly drawn),35µM*,-7%,3%,i,.
c1cc(-c2cnn3cc(-c4ccc(OCCN5CCCCC5)cc4)cnc23)ccn1,.,-1%,55%,0%,.
